From the supplement of paper PMC8728848
Only a selection was taken, and the strongest signals are over-represented in it overall.

Assays:
Experiment in all cases: glycan array binding signal (z-score within array); higher = stronger binding
Settings in all cases: glycan notation: IUPAC condensed, linker removed
[1] = molecular target: Fuc(a1-2)Gal(b1-3)GlcNAc(b1-3)Gal(b1-4)Glc
Method in brief: (§1)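 Arrays were curated from the Consortium for Functional Glycomics database, 3228 in total, and kept only where the protein sequence was available. Binding is expressed as a within-array Z-score. This score was averaged across arrays of the same protein sequence at different concentrations or buffers and across linkers, and negative values can be read as non-binding.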

[2] = molecular target: Fuc(a1-2)Gal(b1-4)GlcNAc(b1-3)Gal(b1-4)GlcNAc(b1-3)Gal(b1-4)GlcNAc
Method in brief: as §1

[3] = molecular target: Fuc(a1-2)Gal(b1-4)GlcNAc6S
Method in brief: as §1

[4] = molecular target: Fuc(a1-2)Gal(b1-4)[Fuc(a1-3)]GlcNAc
Method in brief: as §1

[5] = molecular target: Fuc(a1-2)Gal(b1-4)[Fuc(a1-3)]GlcNAc(b1-3)Gal(b1-4)[Fuc(a1-3)]GlcNAc(b1-3)Gal(b1-4)[Fuc(a1-3)]GlcNAc
Method in brief: as §1

[6] = molecular target: Fuc(a1-2)Gal6S(b1-4)Glc6S
Method in brief: as §1

[7] = molecular target: Fuc(a1-2)[GalNAc(a1-3)]Gal(b1-4)Glc
Method in brief: as §1

[8] = molecular target: Fuc(a1-3)[Gal(b1-4)]GlcNAc6S
Method in brief: as §1

[9] = molecular target: Fuc(a1-3)[Gal3S(b1-4)]GlcNAc6S
Method in brief: as §1

Gal(a1-6)Glc = molecular target: Gal(a1-6)Glc
Method in brief: as §1

[10] = molecular target: Gal(b1-4)GlcNAc(b1-3)Gal(b1-4)GlcNAc(b1-3)Gal(b1-4)GlcNAc
Method in brief: as §1

Gal3S(b1-3)GalNAc = molecular target: Gal3S(b1-3)GalNAc
Method in brief: as §1

Gal3S6S(b1-4)GlcNAc6S = molecular target: Gal3S6S(b1-4)GlcNAc6S
Method in brief: as §1

Gal4S6S(b1-4)GlcNAc = molecular target: Gal4S6S(b1-4)GlcNAc
Method in brief: as §1

GalNAc(a1-3)GalNAc = molecular target: GalNAc(a1-3)GalNAc
Method in brief: as §1

GlcA(b1-3)GlcNAc = molecular target: GlcA(b1-3)GlcNAc
Method in brief: as §1

Kdn(a2-3)Gal(b1-3)GlcNAc = molecular target: Kdn(a2-3)Gal(b1-3)GlcNAc
Method in brief: as §1

[11] = molecular target: Man(a1-2)Man(a1-2)Man(a1-3)Man
Method in brief: as §1

[12] = molecular target: Neu5Ac(a2-3)Gal(b1-3)[Fuc(a1-4)]GlcNAc
Method in brief: as §1

Neu5Ac(a2-3)Gal(b1-4)Glc = molecular target: Neu5Ac(a2-3)Gal(b1-4)Glc
Method in brief: as §1

[13] = molecular target: Neu5Ac(a2-3)Gal(b1-4)GlcNAc(b1-2)Man(a1-3)[Neu5Ac(a2-6)Gal(b1-4)GlcNAc(b1-2)Man(a1-6)]Man(b1-4)GlcNAc(b1-4)GlcNAc
Method in brief: as §1

[14] = molecular target: Neu5Ac(a2-3)Gal(b1-4)GlcNAc(b1-3)Gal(b1-3)GlcNAc
Method in brief: as §1

[15] = molecular target: Neu5Ac(a2-3)Gal(b1-4)[Fuc(a1-3)]GlcNAc(b1-3)Gal(b1-4)[Fuc(a1-3)]GlcNAc(b1-3)Gal(b1-4)[Fuc(a1-3)]GlcNAc
Method in brief: as §1

[16] = molecular target: Neu5Ac(a2-6)Gal(b1-4)GlcNAc6S
Method in brief: as §1

Neu5Ac(b2-6)GalNAc = molecular target: Neu5Ac(b2-6)GalNAc
Method in brief: as §1

[17] = molecular target: Neu5Gc(a2-3)Gal(b1-3)[Fuc(a1-4)]GlcNAc
Method in brief: as §1

Neu5Gc(a2-3)Gal(b1-4)Glc = molecular target: Neu5Gc(a2-3)Gal(b1-4)Glc
Method in brief: as §1

[18] = molecular target: Fuc(a1-2)Gal(b1-4)GlcNAc(b1-2)Man(a1-6)[Gal(b1-4)GlcNAc(b1-2)Man(a1-3)]Man(b1-4)GlcNAc(b1-4)GlcNAc
Method in brief: as §1

[19] = molecular target: Fuc(a1-2)Gal6S(b1-4)GlcNAc
Method in brief: as §1

[20] = molecular target: Fuc(a1-3)[Gal(b1-4)]GlcNAc
Method in brief: as §1

Gal(a1-3)Gal(b1-4)Glc = molecular target: Gal(a1-3)Gal(b1-4)Glc
Method in brief: as §1

Gal(b1-3)GalNAc = molecular target: Gal(b1-3)GalNAc
Method in brief: as §1

[21] = molecular target: Gal(b1-3)GlcNAc(b1-3)Gal(b1-4)Glc
Method in brief: as §1

[22] = molecular target: Gal(b1-4)GlcNAc(b1-3)Gal(b1-4)Glc
Method in brief: as §1

GlcA(b1-3)Gal = molecular target: GlcA(b1-3)Gal
Method in brief: as §1

[23] = molecular target: GlcNAc(b1-3)[GlcNAc(b1-6)]Gal(b1-4)GlcNAc
Method in brief: as §1

[24] = molecular target: GlcNAc(b1-4)GlcNAc(b1-4)GlcNAc(b1-4)GlcNAc(b1-4)GlcNAc(b1-4)GlcNAc
Method in brief: as §1

Man(a1-3)[Man(a1-6)]Man = molecular target: Man(a1-3)[Man(a1-6)]Man
Method in brief: as §1

Man(b1-4)GlcNAc = molecular target: Man(b1-4)GlcNAc
Method in brief: as §1

[25] = molecular target: Neu5Ac(a2-3)Gal(b1-4)[Fuc(a1-3)]GlcNAc(b1-6)[Gal(b1-3)]GalNAc
Method in brief: as §1

[26] = molecular target: Neu5Ac(a2-6)Gal(b1-4)GlcNAc(b1-2)Man(a1-6)[GlcNAc(b1-2)Man(a1-3)]Man(b1-4)GlcNAc(b1-4)GlcNAc
Method in brief: as §1

B1: CLC (Homo sapiens), Q9UBD9 (protein)
chain: MDLRAGDSWGMLACLCTVLWHLPAVPALNRTGDPGPGPSIQKTYDLTRYLEHQLRSLAGTYLNYLGPPFNEPDFNPPRLGAETLPRATVDLEVWRSLNDKLRLTQNYEAYSHLLCYLRGLNRQAATAELRRSLAHFCTSLQGLLGSIAGVMAALGYPLPQPLPGTEPTWTPGPAHSDFLQKMDDFWLLKELQTWLWRSAKDFNRLKKKMQPPAAAVTLHLGAHGF
**Q.** B1 was tested. Which “glycan array binding signal (z-score)” value [1] did it give?
**A.** -0.218

**Q.** And the “glycan array binding signal (z-score)” value [2]?
**A.** -0.886

**Q.** What about the “glycan array binding signal (z-score)” value [3] of the same binder?
**A.** -0.106

**Q.** And the “glycan array binding signal (z-score)” value [4]?
**A.** -0.557

**Q.** And the “glycan array binding signal (z-score)” value [5]?
**A.** 0.011

**Q.** And the “glycan array binding signal (z-score)” value [6]?
**A.** 2.23

**Q.** What about the “glycan array binding signal (z-score)” value [7] of the same binder?
**A.** 1.52

**Q.** And the “glycan array binding signal (z-score)” value [8]?
**A.** -0.923

**Q.** And the “glycan array binding signal (z-score)” value [9]?
**A.** 2.72

**Q.** And the “glycan array binding signal (z-score)” value (Gal(a1-6)Glc)?
**A.** -0.312

**Q.** And the “glycan array binding signal (z-score)” value [10]?
**A.** -0.565

**Q.** And the “glycan array binding signal (z-score)” value (Gal3S(b1-3)GalNAc)?
**A.** -0.144

**Q.** What about the “glycan array binding signal (z-score)” value (Gal3S6S(b1-4)GlcNAc6S) of the same binder?
**A.** 11.1

**Q.** What about the “glycan array binding signal (z-score)” value (Gal4S6S(b1-4)GlcNAc) of the same binder?
**A.** 2.49

**Q.** What about the “glycan array binding signal (z-score)” value (GalNAc(a1-3)GalNAc) of the same binder?
**A.** 0.257

**Q.** And the “glycan array binding signal (z-score)” value (GlcA(b1-3)GlcNAc)?
**A.** 0.215

**Q.** And the “glycan array binding signal (z-score)” value (Kdn(a2-3)Gal(b1-3)GlcNAc)?
**A.** -0.192

**Q.** And the “glycan array binding signal (z-score)” value [11]?
**A.** 0.263

**Q.** And the “glycan array binding signal (z-score)” value [12]?
**A.** -0.63

**Q.** And the “glycan array binding signal (z-score)” value (Neu5Ac(a2-3)Gal(b1-4)Glc)?
**A.** 0.101

**Q.** And the “glycan array binding signal (z-score)” value [13]?
**A.** 0.098

**Q.** What about the “glycan array binding signal (z-score)” value [14] of the same binder?
**A.** 0.852

**Q.** What about the “glycan array binding signal (z-score)” value [15] of the same binder?
**A.** -0.485

**Q.** What about the “glycan array binding signal (z-score)” value [16] of the same binder?
**A.** -0.346

**Q.** What about the “glycan array binding signal (z-score)” value (Neu5Ac(b2-6)GalNAc) of the same binder?
**A.** -0.297

**Q.** What about the “glycan array binding signal (z-score)” value [17] of the same binder?
**A.** -0.279

**Q.** And the “glycan array binding signal (z-score)” value (Neu5Gc(a2-3)Gal(b1-4)Glc)?
**A.** 2.45

B2: TbCVNHOa (Tuber borchii), Q5MK11 (protein)
chain: MSYADSSRNAVLTNGGRTLRAECRNADGNWVTSELDLDTCIGNPNGFLGWGMQNFSHSSEDIKLEEGGRKLTCRPKTVDGGFRERQGIDLNRIQNVNGRLVFQ
**Q.** With B2 as the binder, how does the “glycan array binding signal (z-score)” value [1] read?
**A.** 1.94

**Q.** What about the “glycan array binding signal (z-score)” value [18] of the same binder?
**A.** -0.642

**Q.** What about the “glycan array binding signal (z-score)” value [2] of the same binder?
**A.** -0.116

**Q.** What about the “glycan array binding signal (z-score)” value [3] of the same binder?
**A.** 0.067

**Q.** What about the “glycan array binding signal (z-score)” value [19] of the same binder?
**A.** 0.327

**Q.** And the “glycan array binding signal (z-score)” value [20]?
**A.** -0.024

**Q.** What about the “glycan array binding signal (z-score)” value (Gal(a1-3)Gal(b1-4)Glc) of the same binder?
**A.** 1.45

**Q.** What about the “glycan array binding signal (z-score)” value (Gal(b1-3)GalNAc) of the same binder?
**A.** -0.24

**Q.** And the “glycan array binding signal (z-score)” value [21]?
**A.** 2.76

**Q.** What about the “glycan array binding signal (z-score)” value [22] of the same binder?
**A.** 1.38

**Q.** What about the “glycan array binding signal (z-score)” value (GlcA(b1-3)Gal) of the same binder?
**A.** -0.018

**Q.** What about the “glycan array binding signal (z-score)” value [23] of the same binder?
**A.** 0.219

**Q.** And the “glycan array binding signal (z-score)” value [24]?
**A.** -0.762

**Q.** What about the “glycan array binding signal (z-score)” value [11] of the same binder?
**A.** 5.14

**Q.** And the “glycan array binding signal (z-score)” value (Man(a1-3)[Man(a1-6)]Man)?
**A.** -0.273

**Q.** And the “glycan array binding signal (z-score)” value (Man(b1-4)GlcNAc)?
**A.** -0.533

**Q.** And the “glycan array binding signal (z-score)” value [25]?
**A.** 0.487

**Q.** What about the “glycan array binding signal (z-score)” value [26] of the same binder?
**A.** -0.034
